# Source: PubChem BioAssay
# TRHR enhancer = qHTS for Small Molecule Agonists and Allosteric Enhancers of Human TRH Receptor: Primary Screen for Enhancers; Thyrotropin-releasing hormone receptor (Homo sapiens), P34981; TRHR cells, fluo-8 calcium fluorescence, EC20 TRH enhancement; enhancement, % at 2 µM; 360,000 compounds, 0.66% hits; AID 493056, 2011; in the data active = enhancement above about 30%; also: 0% is about no effect
#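 TRHR-expressing cells loaded with fluo-8 calcium dye were read kinetically (ex 480/em 530) during compound addition, then stimulated with an EC20 of TRH (10 nM final). Enhancement of the Gq-mediated intracellular calcium response was scored.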
# D1 agonist = Allosteric Agonists of the Human D1 Dopamine Receptor: qHTS; AID 504660, 2011; D(1A) dopamine receptor (Homo sapiens), P21728; 360,000 compounds, 1% hits; activation, % at 2 µM; HEK293 T-REx D1 cells, calcium flux, agonist mode; also: 0% is about no effect
# Target sequence (P21728 whole entry, looked up): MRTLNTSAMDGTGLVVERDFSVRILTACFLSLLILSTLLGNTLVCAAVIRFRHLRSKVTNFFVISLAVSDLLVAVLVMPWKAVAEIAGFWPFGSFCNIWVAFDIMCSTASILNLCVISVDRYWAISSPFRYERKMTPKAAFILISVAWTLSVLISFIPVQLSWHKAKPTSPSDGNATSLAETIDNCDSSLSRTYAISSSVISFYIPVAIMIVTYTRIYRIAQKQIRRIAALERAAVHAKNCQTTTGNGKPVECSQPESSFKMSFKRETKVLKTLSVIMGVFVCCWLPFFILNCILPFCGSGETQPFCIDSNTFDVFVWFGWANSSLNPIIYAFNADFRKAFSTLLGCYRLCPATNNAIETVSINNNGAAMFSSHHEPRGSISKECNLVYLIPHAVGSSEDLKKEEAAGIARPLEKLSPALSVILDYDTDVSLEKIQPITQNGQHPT
#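 Inducible HEK293 T-REx D1 cells, force-coupled to calcium signalling, were plated at 4000 cells/well with tetracycline and held overnight at 30 C. After no-wash calcium dye loading, compound-evoked calcium rise over 180 s flagged agonists.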
# D1 antag = Antagonist of Human D 1 Dopamine Receptor: qHTS; HEK293 TREx D1 cells, calcium flux, dopamine EC80; active compounds read low; activity change, negative = inhibition, % at 10 µM; 360,000 compounds, 3.2% hits; in the data active = activity change below about -30%; also: % is scaled to controls: 0 for no effect and ±100 for the full control effect
#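 Using tetracycline-induced force-coupled D1 Hek293 cells and a calcium dye, signals were followed for 180 s after compound, then for 180 s after EC80 dopamine, to detect inhibitors.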
# D1 potentiator = Potentiators of Human D1 Dopamine Receptor: qHTS | D(1A) dopamine receptor (Homo sapiens), P21728 | HEK293 TREx D1 cells, calcium flux, dopamine EC20 potentiation | potentiation, % at 10 µM | 360,000 compounds, 0.036% hits; in the data active = potentiation above about 30%; also: 0% is about no effect
# TRHR agonist = qHTS for Small Molecule Agonists and Allosteric Enhancers of Human TRH Receptor: Primary Screen for Agonists | AID 493084, 2011 | 360,000 compounds, 0.18% hits | activation, % at 2 µM | TRHR cells, calcium flux fluo-8, FDSS agonist mode | Thyrotropin-releasing hormone receptor (Homo sapiens), P34981; also: 0% is about no effect
#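 Steps: seed TRHR cells overnight; add fluo-8 no-wash Ca dye, RT 30 min–1.5 h; record 10 s baseline; pin-transfer compounds; monitor fluorescence 1 cycle/s for the agonist window. Calcium increases flag candidate agonists.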
# Starred values were filed as active, the others as inactive; . = no result given; ! = not confirmed by another sample. Hits are enriched below; roughly 4.7% of the tested compounds scored in any of these assays. Rule as the data show it, unless noted: active = activation above about 30%; inactive = the rest.
SMILES,TRHR enhancer,D1 agonist,D1 antag,D1 potentiator,TRHR agonist
NC(=O)c1nsc(C(=O)N(c2ccccc2F)C(C(=O)NCc2ccc(F)cc2)c2ccc(O)cc2)c1N (centres undefined),30*,10,7,-1,1
COc1ccc(C)cc1NC(=O)C1CCCN(S(=O)(=O)c2ccc3[nH]c(=O)ccc3c2)C1 (centres undefined),47*!,1,-8,-8,-1
CS(=O)(=O)Nc1cccc(-c2cc(F)c(S(=O)(=O)N3CCN(S(=O)(=O)c4ccc5c(c4)OCCO5)CC3)cc2F)c1,2,2,-17,4,0
COCCNC(=O)C(=O)Nc1ccc2nc3n(c(=O)c2c1)CCCCC3,-4,0,-52*,-4,0
CCn1cc(C(=O)NCCCN2CCCC(C)C2)c(=O)c2cc(S(=O)(=O)N(C)C3CCCCC3)ccc21 (centres undefined),-4,0,-79*!,7,0
CC(=O)c1ccc(NC(=O)Nc2ccc3snnc3c2)cc1,5,46*,-74*,-4,3
CC1=NN2C(=N)/C(=C\c3cc(C)n(-c4ccccc4)c3C)C(=O)N=C2S1,-7,4,-1,-8,-1
Cc1cc(OCCN2CCOCC2)ccc1Cl,-28,5,-94*,-2,0
CCC(Sc1nnc2c(n1)[nH]c1ccccc12)C(=O)Nc1nnc(C(C)C)s1 (centres undefined),-9,1,-5,-1,0
COc1cccc(-c2cc(C(=O)NCCc3ccc(C)cc3)[nH]n2)c1,0,9,-70*,-3,-1
CC1CCC(C(C)C)C(OCC(O)CNC(C)c2ccccc2)C1 (centres undefined),2,33*,43,-1,-1
CCOc1ccc(-n2c(=O)c3c(C)c(C(=O)N(C)C)sc3n(CC(=O)Nc3c(C)cc(C)cc3C)c2=O)cc1,-4,0,-5,1,-1
CCCNC(=O)c1ccc2c(c1)N=C(C)c1c(C)ccc(C)c1S2,3,3,13,0,2
CC[n+]1c(/C=C/C=C/N(C(C)=O)c2ccccc2)sc2cc(OC)ccc21,3,56*,-7,-7,23
CCOC(=O)c1c(C)n(C)c2ccc(OC)c(NC(=O)CCN3CCC(Cc4ccccc4)CC3)c12,12,9,-36*,-4,2
Nc1nc(COC(=O)C2CC(=O)N(Cc3ccccc3Cl)C2)nc(Nc2ccccc2)n1 (centres undefined),13,0,-3,-4,-1
Cc1ccc(CSc2ccc(S(=O)(=O)N3CCCC3)cn2)cc1,-10,10,-21,-4,0
N#CN1CCC(NS(=O)(=O)c2ccc(F)cc2)CC1,4,-1,-7,8,1
c1ccc(-c2cnnc(SCc3cn4cccnc4n3)n2)cc1,-1,0,-8,-4,-1
COc1ccc(CCNC(=O)CCn2c(=O)c3cccn3c3ccc(F)cc32)c(OC)c1OC,2,0,-6,7,-1
COc1ccccc1CCNC(=O)Cn1ccc2cc(S(=O)(=O)N3CCCC3)ccc21,-12,7,-31*,-9,0
CC(=O)c1ccc(NS(=O)(=O)c2ccc(C)cc2)cc1,-4,4,4,2,0
C/C=C1\C(OC2OC(CO)C(O)C(O)C2O)OC=C(C(=O)OC)C1CC(=O)OCC1C(C)C(OC(=O)CC2C(C(=O)OC)=COC(OC3OC(CO)C(O)C(O)C3O)/C2=C\C)CC1C(CO)CO (centres undefined),-1,-1,-31*,-2,0
Cc1ccc(Cn2ccc(NC(=O)CCSc3nc(-c4ccco4)cc(C(F)(F)F)n3)n2)cc1,39*,4,5,-3,1
CCc1nnc2n1N(C(C)=O)C(c1ccc(C(C)(C)C)cc1)=C(C(C)=O)S2,3,-4,.,5,0
SMILES,TRHR enhancer,D1 agonist,D1 antag,D1 potentiator,TRHR agonist
Cc1c(C(=O)N2CCC(c3nc4ccccc4s3)CC2)oc2ccc(Cl)cc12,3,13,1,0,1
Cc1nc2c(c(=O)c3ccccc3n2C)c(=O)n1C1CCCCCC1,-6,154*,9,0,33*
COc1ccc(C2=C(C)C(=O)N(Cc3ccc(C(=O)NC(C)c4ccccc4)cc3)S2(=O)=O)cc1 (centres undefined),-6,1,25,-2,0
COc1ccccc1N1CCN(C(=O)C2CCN(S(=O)(=O)c3ccccc3F)CC2)CC1,-10,0,1,1,-1
OCCN1CCN(CCCN2c3ccccc3Sc3ccc(C(F)(F)F)cc32)CC1,15,38*,-106*,.,5
CC(=O)Nc1cccc(NC(=O)CCn2c(=O)sc3ccccc32)c1,5,3,-90*,-4,0
O=C(CN1CCN(S(=O)(=O)c2ccccc2)CC1)Nc1ccc2c(c1)OCO2,-6,0,-32*,-7,0
C=C(C)CN1CCN(c2c(CCC#N)c(C)c(C#N)c3nc4ccccc4n23)CC1,2,-1,-38*,-2,-1
COc1cccc(C(=O)Nc2ccncc2)c1,0,3,-59*,-9,0
COc1ccc(C(=O)NCCSC2CCCCC2)cc1,1,1,-43*,-5,0
COc1ccc(-c2nonc2NC(=O)c2oc3ccccc3c2C)cc1OC,2,2,-22,-1,0
CCOC(=O)c1c(-c2ccc(Br)cc2)csc1NC(=O)c1ccc(C(C)(C)C)cc1,-8,2,8,1,0
COc1ccccc1NC(=O)c1c(NC(=O)COc2ccccc2)sc2c1CCCCC2,-1,0,4,-2,0
Oc1ccc(N=Nc2n[nH]c(-c3ccccc3)n2)cc1,8,0,0,1,0
N#Cc1c2ccc([N+](=O)[O-])cc2[n+]([O-])n1-c1ccccc1,0,7,-61*,-6,0
O=S1(=O)N=C(N=Nc2c(O)[nH]c3ccccc23)c2ccccc21,-3,4,-34*,0,0
Cc1cc(N2CCOCC2)n2ncc(-c3ccccc3)c2n1,4,-2,.,-3,0
CCOC(=O)c1ccc2oc(=O)n(Cc3ccccc3)c2c1,12,3,0,0,-1
Cc1ccc(N/C(N)=N/c2nc(CSc3nnc(N)s3)cc(=O)[nH]2)cc1,3,5,-34*,-4,0
COc1ccc(OC2CCN(C(=O)Nc3ccc(C)cc3)CC2)cc1,-2,6,-2,0,0
CCn1c(COc2ccc(Cl)cc2Cl)nc2ccccc21,-7,-1,-9,1,-1
